This excerpt belongs to a sample that is enriched for hits.
ST2 IL33 inh: inhibitors of human ST2 (IL1RL1) binding to IL-33, primary screen, biochemical, AlphaLISA; 78,000 compounds, 2.3% hits; AID 1259354, 2018; Interleukin-1 receptor-like 1 (Homo sapiens), Q01638; inhibition, % for hits at 17 µM; AlphaLISA ST2-Fc/biotin-IL-33 interaction, 1 h; in the data active = inhibition above about 30%
Target sequence (Q01638 whole entry, looked up): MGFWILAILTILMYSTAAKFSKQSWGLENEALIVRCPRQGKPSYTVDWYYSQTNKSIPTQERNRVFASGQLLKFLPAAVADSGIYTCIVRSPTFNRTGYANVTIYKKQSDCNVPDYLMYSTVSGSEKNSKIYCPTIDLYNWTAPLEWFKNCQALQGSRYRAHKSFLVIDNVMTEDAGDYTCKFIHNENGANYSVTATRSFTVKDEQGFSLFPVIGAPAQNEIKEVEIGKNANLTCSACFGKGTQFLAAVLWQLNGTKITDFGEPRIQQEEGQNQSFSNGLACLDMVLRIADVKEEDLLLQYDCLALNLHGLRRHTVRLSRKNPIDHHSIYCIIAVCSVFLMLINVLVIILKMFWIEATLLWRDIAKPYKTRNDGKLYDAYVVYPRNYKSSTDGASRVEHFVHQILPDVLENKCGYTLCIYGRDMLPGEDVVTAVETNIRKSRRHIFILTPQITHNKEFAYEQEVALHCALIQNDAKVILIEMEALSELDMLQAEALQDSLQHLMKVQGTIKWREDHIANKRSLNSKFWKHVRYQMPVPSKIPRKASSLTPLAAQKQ
A number is an active result; . = inactive.

SMILES | ST2 IL33 inh
CCOC(=O)Oc1c(Cl)cc2oc(=O)sc2c1Br | 32.0%
CCCCN(CC)C(=O)Cn1c(=O)n(-c2ccc(F)cc2)c(=O)c2sccc21 | .
CCC(C)c1ccc(NC(=O)c2ccccc2[N+](=O)[O-])cc1 (stereo not given) | .
COc1ccc(S(=O)(=O)NCC(C)C)cc1OC | .
CCCCC(C)C(OC(=O)CC(CC(=O)O)C(=O)O)C(CC(C)CCCCCCC(O)CC(O)C(C)NC(C)=O)OC(=O)CC(CC(=O)O)C(=O)O (stereo not given) | .
COc1ccc2nc(N=C(N)NC(=O)Cc3ccc(Cl)cc3)nc(C)c2c1 | 35%
COC(=O)C1=NNC2C(=O)N(c3ccc(C)cc3C)C(=O)C12 (stereo not given) | .
O=C(Nc1ccccc1O)c1ccc(S(=O)(=O)c2ccc(Cl)cc2)cc1 | .
CN1CCCN(CC(=O)N2CCN(CC3CCCO3)CC2)CC1 (stereo not given) | .
O=C(Nc1cc(-c2nc3ccccc3s2)ccc1Cl)c1ccco1 | 39%
O=C(Nc1ccc(-c2nc3ccccc3o2)cc1)c1cccc(Br)c1 | .
COc1ccc(Cn2c(CNS(=O)(=O)c3c(C)cc(C)cc3C)nc3cccnc32)cc1 | .
COc1cc(C=Nc2c(-c3ccco3)nc3ccc(Cl)cn23)ccc1O | 43.0%
COc1ccc(Cl)cc1C(=O)Nc1ccc(C)c(-c2nc3ncccc3o2)c1 | 35%
OCCc1cn(CC2CCN(Cc3ccoc3)CC2)nn1 | .
CCC(=O)Nc1ccc(OCC(=O)N2[C@@H]3CC[C@H]2CC(O)C3)cc1 (stereo not given in full) | .
Cc1ccc2c3c(c(N)c(=O)[nH]c13)-c1ccccc1C2=O | 51%
CCOc1ccc(-c2nc3s/c(=C\c4ccc(C)cc4)c(=O)n3n2)cc1 | .
CCn1nc(-c2ccccn2)nc2c(=O)n(C)c(=O)nc1-2 | .
O=c1oc2ccccc2cc1-c1nc(-c2cccs2)cs1 | 51.0%
Cc1ccc(NS(=O)(=O)c2ccc(F)cc2)c(C)c1 | .
CCOc1ccc(-n2c3nc(=O)n(C)c(=O)c-3cc3ccccc32)cc1 | .
CC(=O)N(CN1C(=O)c2ccccc2C1=O)c1cccc(C)c1 | .
CCNc1ccnc(N2CCCC(CCC(N)=O)C2)n1 (stereo not given) | .
O=C(C#Cc1ccc([N+](=O)[O-])cc1)c1ccccc1 | 33.0%
SMILES | ST2 IL33 inh
CCN(CC)S(=O)(=O)c1ccc(C(=O)N(c2ccc(C)c(C)c2)C2C=CS(=O)(=O)C2)cc1 (stereo not given) | .
CC(C)Nc1ncc(CN2CCOC(CCc3ccccc3)C2)cn1 (stereo not given) | .
CCOC1C(OCC)N(S(=O)(=O)c2ccccc2)CCN1S(=O)(=O)c1ccccc1 (stereo not given) | .
CCCOCCOC(=O)C1=C(C)NC2=C(C(=O)C(C(=O)OC)C(C)C2)C1c1ccc(F)cc1 (stereo not given) | .
Cc1ccc([N+](=O)[O-])cc1S(=O)(=O)Nc1cccc(C(=O)O)c1 | .
Cc1ccccc1C(=O)N(c1ccc(C(C)C)cc1)C1C=CS(=O)(=O)C1 (stereo not given) | .
CC1=CC(C)(C)Nc2ccc(OC(=O)COc3ccc(Cl)cc3)cc21 | .
COCC(C)NC(=O)c1cc(-c2cc(OC)ccc2OC)on1 (stereo not given) | .
Cc1cc(CN2C(=O)C(=O)c3ccccc32)c(C)cc1CN1C(=O)C(=O)c2ccccc21 | .
COc1ccc(CCN2CC34C=CC(O3)C(C(=O)NCc3ccc(C)cc3)C4C2=O)cc1OC (stereo not given) | .
O=C1C(=O)N(CN2CCCCCC2)c2ccccc21 | 42%
O=C(O)C1CC2(CCNCC2)CN1Cc1ccccc1OCCO (stereo not given) | .
COc1ccc2cc(-c3nc4ccccc4[nH]3)c(=Nc3ccc(C(N)=O)cc3)oc2c1 | 35%
COc1ccccc1-n1nc(C(=O)O)c2ccccc2c1=O | .
CCc1ccc(CN2CCCN(C)CC2)cc1 | .
CN(C)CCN(C)C1CCN(Cc2ccccc2)CC1 | .
COc1cc(C(Nc2cccc(C)n2)c2ccc3ccc(C)nc3c2O)ccc1O (stereo not given) | .
C=C(C)C(C)(O)C#CCN(CC)CC (stereo not given) | .
COc1cc(/C=C2/C(=O)NN(c3ccc(C)c(Cl)c3)C2=O)cc(OC)c1OC | .
CCc1ccnc(NC(=O)c2cccc(CN3CC[C@H](O)C3)c2)c1 | .
C/C(=C\C(=O)c1ccc(Cl)cc1)Nc1ccccc1O | 30%
CCOc1ccc(NC(=O)c2cc(OC)cc(OC)c2)c([N+](=O)[O-])c1 | .
O=c1c2c(nc(SCc3ccc(F)cc3)n1-c1ccc(F)cc1)CCS2 | .
CCCCOc1ccccc1C(=O)N1CCC(N2CCCC2=O)CC1 | .
COc1ccc(-n2cc3c([N+](=O)[O-])cc([N+](=O)[O-])cc3n2)cc1 | .
SMILES | ST2 IL33 inh
C=CCOc1nc2c(c(=O)n(Cc3ccccc3Cl)c(=O)n2C)n1C | .
O=[N+]([O-])c1ccc(CSc2nnc3c(n2)[nH]c2ccccc23)cc1 | .
CCN1C(=O)C2(C(C#N)=C(N)Oc3n[nH]c(-c4ccccc4)c32)c2ccccc21 (stereo not given) | .
O=C1CSC(c2ccccc2)N1c1ccc(Cl)cc1 (stereo not given) | .
O=C(COc1ccccc1)N1CCN(S(=O)(=O)c2ccc([N+](=O)[O-])cc2)CC1 | .
Cc1ccc(OCC(=O)Nc2ccc(C)cc2[N+](=O)[O-])c(C)c1 | .
CC(=O)n1cc(C(C[N+](=O)[O-])SCc2ccccc2)c2ccccc21 (stereo not given) | 41%
CCCCNC(=O)CN1C(=O)/C(=C\c2ccc(Cl)cc2)Sc2ccccc21 | .
CC(=O)Nc1ccc2cccc(O)c2n1 | .
O=S(=O)(c1ccccc1)c1nc(-c2ccc(F)cc2)oc1NCc1ccccc1 | .
NC(=O)CN1CCC=C(CNC(=O)COc2ccccc2)C1 | .
COc1cccc(C2C(C#N)=C(N)Oc3c2c(=O)n(C)c(=O)n3C)c1 (stereo not given) | .
COc1ccc(CCN2CC(NC(=O)NC3CCCCC3)CC2=O)cc1 (stereo not given) | .
O=[N+]([O-])c1cc(CN2CCCCC2)ccc1O | .
Cc1ccc(CSC2=NCCN2C(=O)c2ccc(S(=O)(=O)N3CCOCC3)cc2)cc1 | .
COc1cc(Br)cc(/C=C2/NC(=O)NC2=O)c1OC | .
CN1C[C@@H](NC(=O)COc2ccccc2)C[C@H]1c1nc(-c2cccnc2)no1 | 65%
CCOc1cc(/C=C2/NC(=O)NC2=O)c(Br)cc1O | .
N#Cc1ccc(N=c2oc3ccccc3cc2C(=O)Nc2ccccc2)cc1 | 33.0%
COc1ccc(N2CCN(S(=O)(=O)c3ccc(OC)cc3)CC2)cc1 | .
Cc1ccc(NC(=O)CC(=O)NCC2CCS(=O)(=O)C2)c(C)c1 (stereo not given) | .
CC(=O)N1CCc2cc(N=Cc3cc([N+](=O)[O-])ccc3O)ccc21 | .
CC(=O)Nc1ccc(Oc2cccc(Oc3ccc(NC(C)=O)cc3)c2)cc1 | .
O=C(Nc1ccc(Nc2ccccc2)cc1)c1ccc(Cl)cc1[N+](=O)[O-] | 43%
NC1CCCN(S(=O)(=O)c2ccc3c(c2)NC(=O)CCS3)CC1 (stereo not given) | .
Cc1nn(CCCC(=O)Nc2sc3c(c2C(=O)OC(C)C)CCCC3)c(C)c1[N+](=O)[O-] | .
COc1ccc(C(=O)Nc2cccc(NC(=O)c3ccccc3Cl)c2)cc1[N+](=O)[O-] | .
COc1cc(CN2CCN(Cc3ccccc3)CC2)c([N+](=O)[O-])cc1OC | .
